# Nrf2 block = Nrf2 pathway inhibition. AID 504444. Potency, µM (titrated, usually from 46 µM), inactives show top-dose activity change, negative = inhibition, usual class: inhibitors. A549 ARE-Fluc reporter, luciferase luminescence, 18-24 h. 2.1% of 360,000 active; also: potency is read from the fitted curve at half-maximal effect; % is scaled to controls: 0 for no effect and ±100 for the full control effect; nearly all actives have a fitted effect of over 60% in size
#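 Cells were seeded and rested 2 h, then exposed to compounds for 18-24 h. CellTiter-Fluor was read first as a viability measure. BugLite was added 15 min before the final luminescent read of ARE-luciferase activity in A549 cells.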
# Nrf2 ARE act = Nrf2 pathway activation. AREc32 ARE-luciferase reporter (MCF7-derived line), luminescence, 24 h. Potency, µM (top dose mostly 46.1 µM), for the others: at the top dose activation, most hits filed as activators. 0.31% of 410,000 active. AID 624171; also: potency is read from the fitted curve at half-maximal effect; % of control where 0% means no effect; nearly all actives have a fitted effect of over 65% in size
#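 AREc32 cells carrying an ARE-driven firefly luciferase reporter were seeded at 1000 cells/well in OPTI-MEM with 5% FBS, then exposed to compound for 24 hr at 37 deg C. Luminescence was read with Steady-Glo after 30 min at RT.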
# A549 tox-1 = counter-screen for Nrf2 inhibitors: cytotoxicity in A549 cells; A549 ARE-Fluc cells, CellTiter-Fluor viability, 18-24 h; Potency, µM (titrated, usually from 46 µM), for the others: at the top dose activity change, negative = cytotoxicity, hits mostly inhibitors; 0.16% of 390,000 active; AID 504648; also: potency is read from the fitted curve at half-maximal effect; % is scaled to controls: 0 for no effect and ±100 for the full control effect
#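 A549 ARE_Fluc cells in 5% FBS OPTI-MEM were exposed to compounds in concentration-response for 18-24 h at 37 deg C. Viability was read by CellTiter-Fluor fluorescence (Ex 405/Em 525) after 30 min, before the luciferase read.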
# IL-2 act = activators of IL-2 | activation, % (series mostly up to about 46 µM) | 0.065% of 360,000 active | IL-2 activation reporter assay, cell-based qHTS; stimulated with anti-CD3/CD4/CD28 beads; in transgenic mouse T cells | AID 652025; in the data active = activation above about 50%; inconclusive = mostly about 30% to 49%; also: 0% is about no effect
#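 Screening format: compound pinned onto unstimulated transgenic mouse T cells, 60 min incubation, then anti-CD3/anti-CD4/anti-CD28 bead stimulation for 18 hours at 37 degrees C, followed by EGFP and DsRed detection.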
# FLuc enzyme inh = blocks purified firefly luciferase in Nrf2 counterscreen. Potency, µM (doses to about 57.5 µM), without a hit: at the highest dose activity change, negative = inhibition, usual class: inhibitors. AID 720522. 4% of 1,400 active. purified firefly luciferase, luminescence inhibition. shares compounds with Nrf2 block; also: potency is read from the fitted curve at half-maximal effect; % is scaled to controls: 0 for no effect and ±100 for the full control effect; nearly all actives have a fitted effect of over 65% in size
# Target sequence (P08659 whole entry, looked up): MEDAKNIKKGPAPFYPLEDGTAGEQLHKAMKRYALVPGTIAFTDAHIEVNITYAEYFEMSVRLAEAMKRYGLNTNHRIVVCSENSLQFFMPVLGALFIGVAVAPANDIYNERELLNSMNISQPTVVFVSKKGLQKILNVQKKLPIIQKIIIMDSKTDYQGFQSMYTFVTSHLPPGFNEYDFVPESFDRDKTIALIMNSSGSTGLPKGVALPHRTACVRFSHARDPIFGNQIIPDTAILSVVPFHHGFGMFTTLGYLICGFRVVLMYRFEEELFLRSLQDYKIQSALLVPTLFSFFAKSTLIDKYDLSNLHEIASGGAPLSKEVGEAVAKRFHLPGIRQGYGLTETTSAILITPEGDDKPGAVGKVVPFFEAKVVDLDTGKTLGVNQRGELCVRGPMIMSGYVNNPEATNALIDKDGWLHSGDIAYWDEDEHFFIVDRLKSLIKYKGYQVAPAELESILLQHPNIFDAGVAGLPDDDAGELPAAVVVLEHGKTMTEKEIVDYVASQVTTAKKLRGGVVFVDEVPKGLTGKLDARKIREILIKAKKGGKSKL
# A549 tox-2 = counter-screen for Nrf2 inhibitors: cytotoxicity in A549 ARE cells; shares compounds with Nrf2 block; A549 ARE-Fluc cells, cytotoxicity counterscreen; AID 720523; 2% of 1,400 active; Potency, µM (doses to about 46.1 µM), inactives show at the top dose activity change, negative = cytotoxicity, hits mostly inhibitors;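 also: potency is read from the fitted curve at half-maximal effect; cells exposed to compounds for 18 to 24 hours; % is scaled to controls: 0 for no effect and ±100 for the full control effect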
# Nrf2 ARE inh = confirmation of Nrf2 inhibitors in A549 ARE reporter cells | shares compounds with Nrf2 block | A549 ARE-firefly luciferase reporter, luminescence | Potency, µM (highest dose often 46.1 µM), for the others: at the top dose activity change, negative = inhibition, most hits filed as inhibitors | 74% of 1,400 active | AID 720524; also: potency is read from the fitted curve at half-maximal effect; % is scaled to controls: 0 for no effect and ±100 for the full control effect; nearly all actives have a fitted effect of over 65% in size
# * = called active by the depositor; ? = inconclusive; nt = not tested or not shown. Most compounds without a hit are left out; they make up all but 2.3% or so of the library. Unless noted, calls follow the shape of the dose curve; as a rule, active = well fitted curve in the direction sought with a large enough effect; inconclusive = small, poorly fitted or top-dose-only effect, or another doubt; inactive = no such curve, though single readings can be large; an effect the other way counts as inactive or inconclusive.
SMILES,Nrf2 block,Nrf2 ARE act,A549 tox-1,IL-2 act,FLuc enzyme inh,A549 tox-2,Nrf2 ARE inh
COC1C(O)C(C)OC(OC2CCC3(C)C(CCC4C3C(O)CC3(C)C(C5=CC(=O)OC5)CCC43O)C2)C1O (configuration not stated),0.15µM*,-2%,?,1,1%,?,0.12µM*
O=C(NCc1cccnc1)Nc1ccccc1Cl,5%,0%,5%,0,nt,nt,nt
Cc1ccc(F)cc1NC(=O)c1ccc(Cn2nc(N3CCN(c4ccccc4)CC3)ccc2=O)o1,7.3µM*,0%,-5%,nt,-14%,-17%,12µM*
O=C(Nc1ccc(OC(=O)N2CCCCC2)cc1)N1CCOCC1,9.2µM*,-3%,-3%,-2,-10%,-5%,5.2µM*
COc1ccc(N2CCN(CCCNC(=O)c3cnn(-c4ccc(F)cc4)c3-n3cccc3)CC2)cc1,?,4%,1%,nt,nt,nt,nt
C[C@@H]1O[C@@H](O[C@H]2C[C@@H](O)[C@]3(CO)[C@@H]4C(CC[C@]3(O)C2)[C@@]2(O)CC[C@H](C3COC(=O)C3)[C@@]2(C)C[C@H]4O)[C@H](O)[C@H](O)[C@H]1O (some centres not stated),0.21µM*,-2%,?,1,0%,?,1.2µM*
O=c1oc2ccccc2c(O)c1C(c1ccc([N+](=O)[O-])cc1)c1c(O)c2ccccc2oc1=O,?,3%,?,0,nt,nt,nt
Cc1cc([N+](=O)[O-])c2ccccc2[n+]1[O-],4.1µM*,-2%,?,-1,-21%,-8%,6.5µM*
C/C(=C\[C@@H](NP(=O)(c1ccccc1)c1ccccc1)c1ccccc1)CO[Si](c1ccccc1)(c1ccccc1)C(C)(C)C,?,2%,?,-4,nt,nt,nt
O=C(O)c1cccc2nc3ccccc3nc12,2.3µM*,-1%,-21%,1,1%,-29%,3.3µM*
CC(C)NS(=O)(=O)c1ccc(OCC(=O)N2CCN(Cc3ccc4c(c3)OCO4)CC2)c(Cl)c1,?,2%,-16%,-2,nt,nt,nt
O=C(Nc1ccc(OC(=O)N2CCCC2)cc1)N1CCOCC1,5%,0%,3%,-3,nt,nt,nt
C[C@H]1CC[C@@H]2[C@@H](C)[C@H]3[C@H](C[C@H]4[C@@H]5CC=C6C[C@@H](O[C@@H]7O[C@H](CO)[C@H](O)[C@H](O[C@@H]8O[C@H](CO)[C@@H](O)[C@H](O)[C@H]8O)[C@H]7O[C@@H]7O[C@@H](C)[C@H](O)[C@@H](O)[C@H]7O)CC[C@]6(C)[C@H]5CC[C@]34C)N2C1,-22%,-3%,-18%,0,nt,nt,nt
C#CC1(O)CCC2C3CCC4=C/C(=N/OCC(=O)NCC(=O)NC(C(=O)O)C(C)C)CC[C@]4(C)C3CC[C@@]21C (some centres not stated),2.1µM*,2%,3%,-3,1%,-6%,6.5µM*
C[C@]12CC[C@H](O)C[C@H]1CCC1C2CC[C@]2(C)[C@@H](c3ccc(=O)oc3)C[C@H]3O[C@]132 (some centres not stated),nt,nt,nt,nt,-2%,?,1.5µM*
Cc1ccc(S(=O)(=O)N2CCCCC2)cc1NC(=O)CSc1ncnc2ccccc12,?,6%,-21%,-5,nt,nt,nt
COc1ccc(-c2cc(-c3ccccc3)[n+](C)c(-c3ccccc3)c2)cc1,?,6%,?,-1,nt,nt,nt
COc1cc2[nH]c(=O)n(Cc3ccc(C(=O)N4CCN(c5ccc(Cl)cc5)CC4)cc3)c(=O)c2cc1OC,?,1%,-7%,nt,nt,nt,nt
CC[C@@]1(O)C(=O)OCc2c1cc1n(c2=O)Cc2cc3c(N)cccc3nc2-1,0.65µM*,-3%,?,1,-9%,?,0.26µM*
COC(=O)C1=C(c2ccc(F)cc2OCc2ccccc2)C[C@@H]2CC[C@H]1N2C(=O)NCc1ccc(F)cc1,?,0%,-15%,0,nt,nt,nt
CC12CC[C@H]3[C@@H](CCC4(O)C[C@H](O)CCC34/C=N/NC(=O)Cc3ccccc3)C1(O)CCC2C1=CC(=O)OC1 (some centres not stated),?,-1%,-25%,-1,nt,nt,nt
CC(=O)OC1CC(OC2C(O)CC(OC3C(O)CC(OC4CCC5(C)C(CCC6C5CC(O)C5(C)C(C7=CC(=O)OC7)CCC65O)C4)OC3C)OC2C)OC(C)C1OC1OC(CO)C(O)C(O)C1O (configuration not stated),0.13µM*,-3%,?,0,1%,?,0.16µM*
Cc1ccc(S(=O)(=O)N(CC(=O)NCCSc2ccc(Cl)cc2)c2ccccc2C)cc1,?,0%,-7%,nt,nt,nt,nt
COc1ccc(CCNC(=O)COC(=O)Cc2ccccc2)cc1,-8%,3%,3%,0,nt,nt,nt

# Screens (PubChem BioAssay)
